Records with an inconclusive call do not appear. Activity calls are given as the source filed them. How the calls were made is not given here.
biological target: Beta-2 adrenergic receptor (Homo sapiens) (UniProt P07550); experiment: qHTS for antagonists of the Thyroid Stimulation Hormone Receptor: Hit Validation with Beta-2 Adrenergic Receptor; conditions: B2AR-expressing cells, cAMP HTRF, antagonist counterscreen; stronger effect = higher value
From the text: The thyroid-stimulating hormone receptor (TSHR) is a member of the 7 trans-membrane-spanning receptor (7TMR) family of cell surface receptors. TSHR-mediated hyperthyroidism is important in thyroid pathology. The development of small molecule antagonists of TSHR may lead to therapeutic approaches for TSHR-mediated hyperthyroidism caused by constitutively activating mutations or stimulating auto-antibodies associated with Graves' disease. Graves' disease is the leading cause of hyperthyroidism and is caused by autoantibodies that stimulate TSHR (TsAbs) causing thyroid growth and unregulated overproduction of thyroid hormones and existing treatments have liabilities (agranulocytosis). In addition, TSHRs are known to be expressed in multiple extrathyroidal tissues including bone, brain, kidney, testis, fat and cells of the immune system but the role of the TSHR in these tissues is not clear. Therefore, TSHR antagonists/inverse agonists could be used as probes of extrathyroidal TSHR function. Finally, TSHR inverse agonists, which are a subclass of antagonists that inhibit agonist-independent (or basal or constitutive) TSHR signaling, could be used to inhibit TSH-independent signaling in patients with recurrent or metastatic thyroid cancer who are receiving thyroid hormone to suppress TSH. In collaboration between scientist from the NCGC and the NIDDK, a miniaturized HTRF high-throughput screen was developed. It's a cell based assay, where an anti cAMP antibody contains a fluorescent cryptate tag (excitation 337 nm; emission 620 nm) and the acceptor is cAMP-d2 (excitation 620 nm; emission 665 nm). When antibody and cAMP-d2 interact and are excited by a 337 nm light, a FRET occurs resulting in emission at 665 nm. The assay is competition between cAMP-d2 and cAMP (from the cell lysate). The homogeneous protocol allows for one step dispense after stimulation that is automation friendly. This is a hit validation assay in a counterscreen using beta-2 adrenergic receptor, a closely related hormone receptor NIH Chemical Genomics Center [NCGC] NIH Molecular Libraries Probe Centers Network [MLPCN] Grant: MH090855 Assay Provider: Marvin Gershengorn, NIDDK
An anti cAMP antibody contains a fluorescent cryptate tag (excitation 337 nm; emission 620 nm) and the acceptor is cAMP-d2 (excitation 620 nm; emission 665 nm). When antibody and cAMP-d2 interact and are excited by a 337 nm light, a FRET occurs resulting in emission at 665 nm. The assay is competition between cAMP-d2 and cAMP (from the cell lysate). The homogeneous protocol allows for one step dispense after stimulation that is automation friendly.

Beta-2 adrenergic receptor (Homo sapiens), sequence (P07550 whole entry, looked up): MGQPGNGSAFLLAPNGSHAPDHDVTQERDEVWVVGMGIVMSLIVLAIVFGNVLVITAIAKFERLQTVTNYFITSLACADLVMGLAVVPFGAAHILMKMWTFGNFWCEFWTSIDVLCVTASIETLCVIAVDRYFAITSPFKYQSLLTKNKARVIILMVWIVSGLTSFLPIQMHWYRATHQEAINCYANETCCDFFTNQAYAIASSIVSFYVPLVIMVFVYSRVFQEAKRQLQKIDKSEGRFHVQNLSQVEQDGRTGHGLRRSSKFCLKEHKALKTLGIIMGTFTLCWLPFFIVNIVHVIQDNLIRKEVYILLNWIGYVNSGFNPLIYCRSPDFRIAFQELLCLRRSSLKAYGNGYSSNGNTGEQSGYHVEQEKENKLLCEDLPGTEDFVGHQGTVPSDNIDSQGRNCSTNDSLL

Row | Compound | max inhibition
1 | O=C(Nc1ccc(Oc2ccc(Cl)cc2)c(Cl)c1)c1cc(I)cc(I)c1O | 91.3% (active)
2 | O=C1/C(=C\c2cc([N+](=O)[O-])ccc2O)SC(=S)N1Cc1ccc(Cl)cc1 | 90.7% (active)
3 | O=C(Nc1nc(-c2ccccc2)cs1)c1ccccc1NS(=O)(=O)c1ccc(F)cc1 | 96% (active)
4 | O=c1cc(C(F)(F)F)[nH]c2c(C(F)(F)F)cccc12 | 88.6% (active)
5 | CC(=O)Oc1c(C)cc(Cl)cc1C(=O)Nc1ccc([N+](=O)[O-])cc1Cl | 82.9% (active)
6 | COc1ccc(-c2csc(/C(C#N)=C\c3ccc(O)c([N+](=O)[O-])c3)n2)cc1OC | 94.4% (active)
7 | CCSC1=NSC2=NC(=O)/C(=C\c3coc4ccccc4c3=O)C(=N)N12 | 96.6% (active)
8 | Cc1ccc(-n2[nH]c(C)c(/C=N/Nc3ccc([N+](=O)[O-])cc3[N+](=O)[O-])c2=O)cc1C | 88.7% (active)
9 | O=S(=O)(Nc1cc(Cl)ccc1-n1cncn1)c1cc(Br)ccc1Br | 72.6% (active)
10 | COc1ccc(OCC(=O)NC(=S)Nc2ccc(N3CCOCC3)c(Cl)c2)cc1 | 89.7% (active)
11 | O=C(COc1cccc2ccccc12)Nc1ccc(Cl)cc1C(=O)O | 85.8% (active)
12 | Oc1c(Cl)cc(Cl)c(Cl)c1Cc1c(O)c(Cl)cc(Cl)c1Cl | 96.4% (active)
13 | O=C1NC(=S)S/C1=C\c1ccc(SCc2ccccc2)o1 | 92.6% (active)
14 | CCn1nc([N+](=O)[O-])c(C(C#N)c2nc3cc(C(F)(F)F)ccc3s2)c(Cl)c1=O (centres undefined) | 94.3% (active)

From PubChem BioAssay AID602447 (National Center for Advancing Translational Sciences (NCATS), 2012)
